About 8,600 (12%) of roughly 69,000 compounds showed an effect of 50% or more. Only a selection was taken, and strong results are over-represented in it overall.
tested on: Plasmodium berghei; experiment: Screen against P. berghei liver stage (PbLuc), transformed with Luciferase, at 10uM; type: functional, HepG2; conditions: tested at 10 uM

In order of falling INHIBITION:
1. CC(C)Cn1ccc2c(NC(=O)c3n[nH]c4c3CCC4)cccc21  90.8%
2. COc1c(C)cnc(CN2CCC(N(C)C(C)C(N)=O)CC2)c1C (stereo not given)  90%
3. CCc1c(C)nc2cc(C3CCN(CCc4ccccc4)C3)nn2c1O (stereo not given)  83.3%
4. CCNC(=O)N(C)C1CCN(Cc2ncc(C)c(OC)c2C)CC1  82.6%
5. CCc1c(C)nc2cc(C3CCN(Cc4cccc(F)c4)C3)nn2c1O (stereo not given)  77.3%
6. CC(C)n1ccc2c(NC(=O)c3n[nH]c4c3CCC4)cccc21  76.9%
7. COc1c(C)cnc(CN(C)C2CCCCC2)c1C  72%
8. CC(=O)Nc1cccc2c1ccn2CC(=O)Nc1n[nH]c(CC(C)C)n1  71.3%
9. Cc1cc(C(=O)Nc2ccc3oc(=O)n(CCN(C)C)c3c2)c(C)o1  69.7%
10. O=C(c1ccc(S(=O)(=O)NCC(F)F)cc1)N1C[C@H]2CNC[C@H]2C1  69.3%
11. CCc1c(C)nc2cc(C3CCN(Cc4ccc(F)cc4)C3)nn2c1O (stereo not given)  66.5%
12. CCSC1(CNc2ncc(Br)cn2)CCOCC1  66.4%
13. NCC(=O)N1CCCC1c1ccc(C(=O)NCc2ccoc2)s1 (stereo not given)  64.5%
14. CC(C)COC1CCN(C(=O)c2ccc(C(F)(F)F)[nH]c2=O)CC1  63.5%
15. CC(C)c1nc2cc(NC(=O)c3n[nH]c4c3CCC4)ccc2n1C  62.2%
16. Cc1[nH]c2ccccc2c1-c1ccnc(NCCN2CCOCC2)n1  62.2%
17. Cc1[nH]c2ccccc2c1-c1ccnc(NCCN2CCCCC2)n1  61.9%
18. O=S(=O)(Cc1cccc(Cl)c1)CC(O)Cn1cccn1 (stereo not given)  57.5%
19. Oc1coc2cc(OC[C@@H]3CCCN4CCCC[C@H]34)ccc12  56.2%
20. CCC(C)C(=O)Nc1ccc2oc(=O)n(CCN(C)C)c2c1 (stereo not given)  56%
21. CCC(CC)C(=O)Nc1ccc2oc(=O)n(CCN(C)C)c2c1  50.8%
22. COCc1ccccc1C(=O)N(C)Cc1ncc(C)c(OC)c1C  50.1%
23. COCCn1cc(NC(=O)NCC(c2cccc(F)c2)N(C)C)cn1 (stereo not given)  49.7%
24. Cc1cc(S(=O)(=O)NCC(C)(C)N)c(F)cc1F  48.8%
25. CC(CN1CCCC1=O)NC(=O)NCc1ccccc1-n1cccn1 (stereo not given)  48.6%
26. CSC1(CNc2ncc(Br)cn2)CCOCC1  45.7%
27. COCCNC(=O)NCc1cc(-c2cccs2)n(C2CCCC2)n1  43.9%
28. O=C(c1ccc(S(=O)(=O)NCC(F)F)cc1)N1CC[C@H]2CNC[C@H]21  43.7%
29. COc1c(C)cnc(CN(C)C2CCOC3(CCOCC3)C2)c1C (stereo not given)  43.6%
30. O=C(c1cscn1)N1CC[C@]2(C[C@@H](OCCN3CCCC3)CO2)C1  43.2%
31. COCCNC(=O)Cc1cnc(-n2cccc2)s1  41.1%
32. O=c1[nH][nH]cc1-c1ccnc(NCCCN2CCOCC2)n1  39.7%
33. CC(C)=CCCC1(C)CCC(=O)N(CCc2csc(N)n2)C1 (stereo not given)  39.3%
34. CCc1c(C)[nH]c2cc(C3CCN(Cc4ccncc4C)C3)nn2c1=O (stereo not given)  38.8%
35. CS(=O)(=O)N1CCCC(Cc2cnc(Br)cn2)CC1 (stereo not given)  37.8%
36. Cc1ncc(CN2CCCC2c2ccc(C(=O)NCc3ccoc3)s2)s1 (stereo not given)  37.4%
37. O=S(=O)(c1cnccc1N1CCN(CCO)CC1)N1CCOCC1  36.8%
38. Cc1nc2[nH]cnc(NCCN3CCOCC3)c-2n1  36.8%
39. Fc1ccc(-c2n[nH]cc2-c2ccnc(NCCN3CCCC3)n2)cc1  35.3%
40. CN(C(=O)c1ccccc1F)[C@@H]1CC[C@@H](O)[C@@H]1O  34.1%
41. O=S(=O)(Cc1ccccc1)CC(O)Cn1cccn1 (stereo not given)  34%
42. Cc1nc(O)cc(C2CCN(Cc3ccc(F)c(F)c3)C2)n1 (stereo not given)  30.8%
43. NC(CNS(=O)(=O)Cc1cccc2cccnc12)c1ccccc1 (stereo not given)  29%
44. CCc1nc(C2CCCN2Cc2nccn2CC(F)(F)F)no1 (stereo not given)  28.8%
45. c1cc2c(cc1OC[C@@H]1CCCN3CCCC[C@H]13)OCCO2  28.4%
46. Cc1[nH]c2ccccc2c1-c1ccnc(NC[C@H](O)CO)n1  27.8%
47. CN(C)C1(CNc2ncc(Br)cn2)CCOCC1  27.8%
48. O=C(CC[C@@H]1CCCN2CCCC[C@H]12)NCCc1cc(O)ncn1  26.8%
49. COc1c(C)cnc(CN(C)C(=O)c2ccccc2O)c1C  26.3%
50. Cc1ccc(C(=O)N2CCCCC2c2[nH]ncc2S(C)(=O)=O)cn1 (stereo not given)  24.8%
51. CN(C)CCn1c(=O)oc2ccc(NC(=O)CSc3ccccc3)cc21  24.3%
52. Cc1noc(C)c1CN1CCN(CCN(C)C)c2ncccc2C1  23.3%
53. O=C(NCc1ccoc1)c1ccc(C2CCCN2CC2CCOCC2)s1 (stereo not given)  22.7%
54. Cc1noc(C)c1-c1cncc(C2CCCN2Cc2cncnc2)n1 (stereo not given)  22.2%
55. CC(=O)Nc1cccc2c1ccn2CC(=O)NC(C)C  22%
56. CC(=O)Nc1cccc2c1ccn2CC(=O)Nc1nc[nH]n1  21.5%
57. Cc1[nH]ccc1C(=O)N1C[C@@H]2CC[C@H]1CN(S(=O)(=O)N(C)C)C2  21.5%
58. COCc1nccc(C2CCCN(Cc3cccc(F)c3)C2)n1 (stereo not given)  20.9%
59. Cc1ccsc1CN(Cc1ccccn1)CC(O)CO (stereo not given)  19.7%
60. CN(C)CCn1c(=O)oc2ccc(NC(=O)N3CCCCCC3)cc21  17.5%
61. Cc1cccc(CS(=O)(=O)CC(O)Cn2cccn2)c1 (stereo not given)  15.5%
62. CC(C)n1cnc2c1C(C(=O)NCCC#N)N(Cc1ccccc1)CC2 (stereo not given)  15.1%
63. CC(C)c1nnsc1CNC(=O)C1CCN(C(=O)C2CC2)CC1  14.9%
64. COCCn1ccc2c(NC(=O)c3n[nH]c4c3CCCC4)cccc21  14.8%
65. Cc1nn(C)c(C)c1C(=O)NCc1ccnc(OCC(F)(F)F)c1  13.765%
66. Cc1cc(CN2CCC(C3CCN(CCc4ccccc4)C3)CC2)[nH]n1 (stereo not given)  11.9%
67. CC1CCN(c2nc(O)cc(C3CC(=O)N(C4CCCCC4)C3)n2)CC1 (stereo not given)  11.475%
68. CCC(=O)N(C)C1CCN(Cc2ncc(C)c(OC)c2C)CC1  10.8%
69. Cn1c(NCc2ccc(C(N)=O)cc2)nc2cc(Cl)ccc21  10.7%
70. CN(C)CCCn1cnc2cc(NC(=O)c3n[nH]c4c3CCC4)ccc21  10.1%
71. Cc1cc(CN2CCC(C3CCN(CCc4ccccc4)CC3)C2)[nH]n1 (stereo not given)  9.63%
72. COCCn1ccc2c(NC(=O)c3n[nH]c4c3CCC4)cccc21  9.57%
73. Cc1ccc2c(c1)C(=O)NCC1(CCN(C(=O)c3ccnn3C)CC1)O2  8.72%
74. COc1c(C)cnc(CN(C)C2CCN(C3CCOCC3)CC2)c1C  7.24%
75. O=C(c1ccc2c(c1)OCCCO2)N1CCCC(n2cccn2)C1 (stereo not given)  7.12%
76. O=C(c1ccc(F)c(F)c1)N1C[C@H]2CNC[C@H]2C1  5.04%
77. Cc1ccoc1C(=O)N1CC[C@@H]2CN(C3CCOCC3)CCO[C@@H]2C1  4.98%
78. c1ccc(Cn2ccnc2CNCC2CCCN2c2cccnn2)cc1 (stereo not given)  4.71%
79. CNC(=O)C1(c2cnccn2)CCCN1C(=O)c1ccc(F)cc1 (stereo not given)  3.91%
80. CC1CN(CC(=O)NC(=O)NCc2cccs2)CCN1CC(F)(F)F (stereo not given)  3.03%
81. COC(=O)c1ccc2c(c1)CCCN2S(=O)(=O)c1cn(C)c(C)n1  2.25%
82. CC(C)COC1CCN(C(=O)c2cc3ccccc3c(=O)[nH]2)CC1  -1.55%
83. Cc1ccc(N2CCO[C@H]3[C@H](OCC(=O)N4CCCC4)CC[C@@H]32)cc1  -2.03%
84. COc1c(C)cnc(CN2CCC(N(C)C(=O)C3CC3)CC2)c1C  -2.19%
85. CC(C)COCCC(=O)Nc1ccc2oc(=O)n(CCN(C)C)c2c1  -3.08%
86. CN(C)CCn1c(=O)oc2ccc(NC(=O)CC(C)(C)C)cc21  -3.95%
87. O=C(c1cc2c(s1)CCOC2)N1CCCCC1Cn1cccn1 (stereo not given)  -5.07%
88. COCC1COCCC12CCN(C(=O)COc1ccccc1)CC2 (stereo not given)  -10.3%
89. COCCC(=O)N1CCC2(CCN(Cc3ccc(OC)c(F)c3)C2)C1 (stereo not given)  -10.3%
90. COCc1nc(C2CCN(Cc3nccn3C)CC2)no1  -11.7%
91. COc1ccccc1C(=O)N(C)Cc1ncc(C)c(OC)c1C  -11.7%
92. Clc1ccccc1Cn1cc(CNC2CCc3ncnn3C2)cn1 (stereo not given)  -12.1%
93. CCOC1CCN(C(=O)c2ccc(-c3cccc(C)c3)[nH]c2=O)CC1  -16%
94. CC(Cn1ccnc1)NC(=O)NCCc1cccs1 (stereo not given)  -17.08%
95. CC1CN(CC(=O)NCc2ccccn2)CCN1Cc1nccn1C (stereo not given)  -20.19%
96. Cc1ccc(N(C)C2CCN(C(=O)c3n[nH]c4c3CCC4)CC2)nn1  -20.3%
97. O=C(c1ccncc1)N1C[C@H]2CC[C@@H](C1)N(C(=O)N1CCOCC1)C2  -20.6%
98. COc1c(C)cnc(CN2CCC(N(C)S(C)(=O)=O)CC2)c1C  -21.9%
99. CCOc1cccc(NC(=O)c2cnc(C)cn2)n1  -24.5%
100. Cc1nc(N2CCCC2)ncc1-c1cc(O)nc(NCC2CCCO2)n1 (stereo not given)  -29.6%
101. COc1c(C)cnc(CN2CCC(N(C)C(=O)C(C)OC)CC2)c1C (stereo not given)  -29.8%
102. CCOc1ccc(C#N)cc1NC(=O)N1CCC(n2cncn2)CC1  -31.4%
103. CN(C)CCn1c(=O)oc2ccc(NC(=O)c3cc(Cl)c[nH]3)cc21  -31.6%
104. CCc1c(C)nc2cc(C3CCN(Cc4cccnc4)C3)nn2c1O (stereo not given)  -33.4%
105. CC(C)CCC(=O)Nc1ccc2oc(=O)n(CCN(C)C)c2c1  -34.8%
106. Cc1nn(C)c(N2CCCN(C)CC2)c1CNC(=O)C(C)(C)C  -49.5%
107. Cc1cc(CC(C)NC(=O)c2n[nH]c3c2CCC3)n[nH]1 (stereo not given)  -56.2%
108. O=C(NC1CCCCC1)c1nnc2ccc(N3CCOCC3)cc2n1  -64.4%
109. COc1ccc2c(c1)C1(CCN(Cc3cnn(C)c3)CC1)N(C)CC2  -72%
110. Cn1cnc2cc(NC(=O)c3n[nH]c4c3CCC4)ccc21  -136%
